# The panel holds about 83,000 compounds, 20% with a hit somewhere; the sample as a whole holds those more often.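 A percent growth of 40 corresponds to 60% growth inhibition; 0 means no net growth; -100 means all cells died. Active threshold: below 10.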 Unmarked numbers belong to inactive results. Activity calls are given as the source filed them.
# Test system: TK-10 renal
# Assay: NCI-60 one-dose screen, 48 h (100 = growth as untreated, 0 = no growth, -100 = all killed)
# Conditions: 10 µM unless noted
# Method: Growth inhibition of the TK-10 human tumor cell line is measured as a screen for anti-cancer activity. Cells are grown in 96 well plates and exposed to the test compound for 48 hours. Compounds are tested at a single concentration, which is 10^-5 M for most compounds. The reported endpoint is percent growth (GI% or GIPRCNT), where numbers from 0 - 100% represent growth inhibition, and numbers from -100% - 0 represent cell death. For example, a value of 40 represents 60% growth inhibition. A value of 0 means no net growth occurred over the course of the experiment. A value of -40 indicates 40% of cells at the beginning of the experiment died by the end of the experiment. A value of -100 means all cells are dead at the end of the experiment.
# NCI-60 Human Tumor Cell Lines Screen was performed using the standard one-dose NCI protocol, which is described in more detail at https://dtp.cancer.gov/discovery_development/nci-60/default.htm.
# Compounds with GIPRCNT values below 10 were considered active. Activity score was based on GIPRCNT using the following formula: […]
# Score is 0 for GIPRCNT values of 100 or above, 50 for GIPRCNT values of 0, and 100 for GIPRCNT values of -100.
row,Structure (SMILES),growth
1,C=C(C)[C@@H]1CC[C@]2(C(=O)NC3CCCCC3)CC[C@]3(C)[C@H](CC[C@@H]4[C@@]5(C)CCCNC(C)(C)[C@@H]5CC[C@]43C)[C@@H]12,86.5%
2,N#Cc1c2c(nn(-c3ccccc3)c1=O)C(O)=C([N+](=O)[O-])C(c1ccccc1)C2 (stereo not given),99.1%
3,CN(C)CC1C(=O)O[C@H]2[C@H]1CC/C(COC(=O)c1cc3ccccc3[nH]1)=C\CC[C@@]1(C)O[C@@H]21 (stereo not given in full),-89.2% (active)
4,CC1=C(SCCC(=O)OC(C[Se]C2=C(C)C(=O)c3ccccc3C2=O)C(=O)NCCCCCC(=O)OCc2ccccc2)C(=O)c2ccccc2C1=O (stereo not given),114%
5,O=c1[nH]c2ccccc2n1C1CCN(CCOc2ccccc2)CC1,98.7%
6,Cc1cc(/C=C\c2ccc3ccccc3[n+]2C)c(O)c2ncccc12,23.2%
7,C=C(C)[C@@H]1CC=C2c3sc(-c4ccc(C)cc4)nc3C[C@@H](C)[C@]2(C)C1,113%
8,S=C(Cc1ccc2c(c1)CCCC2)N1CCOCC1,106%
9,N#Cc1c(N)nc2c(C#N)c(NC(=O)c3ccccc3)nn2c1-c1ccccc1,135%
10,COc1ccc(/C=C/c2c(C(=O)/C=C/c3ccc(F)cc3)c(C)nc3ccccc23)cc1,110%
11,Cc1ccc(Nc2ccc(Nc3ccc(C)cc3)c3c2C(=O)c2cccc(O)c2C3=O)cc1,137%
12,CN(C)CCC=C1c2ccccc2C(C)(C)c2ccccc21,98.3%
13,COc1cc(/C=C/C(=O)c2ccc(Nc3nc(Nc4ccc(F)cc4)nc(Nc4ccc(Cl)cc4)n3)cc2)cc(OC)c1OC,73.9%
14,Cc1ccc(N(C(=O)CCc2c[nH]c3ccccc23)[C@H](C(=O)Nc2ccc(Cl)cc2)c2cccc([N+](=O)[O-])c2)cc1,116%
15,CCOC(=O)c1c(-c2ccc(Cl)cc2)c(C#N)c(=O)n(-c2ccccc2CC)c1N,117%
16,COc1cc(/C=N/n2c(CN3CCOCC3)nc3ccccc3c2=O)cc(OC)c1OC,103%
17,CCN(CC)c1ccc(C(=O)c2ccc(N(CC)CC)cc2)cc1,35.1%
18,CCc1ccccc1-n1c(-c2ccc(Cl)cc2)cc(-c2ccc(Cl)cc2)c(C#N)c1=O,94.5%
19,COc1cc(/C=C2\C(=O)ON=C2C)cc(OC)c1OC,104%
20,COc1cc(/C=C/C(=O)c2c(C)nc3ccccc3c2C)ccc1OCCCN1CCN(C(=O)c2ccco2)CC1,110%

row,Structure (SMILES),growth
1,Cc1c(C)c2c(c(C)c1OCC(=O)O)CC[C@@](C)(CCC[C@@H](C)CCC[C@@H](C)CCCC(C)C)O2,-0.128% [50 µM] (active)
2,CCOC(=O)c1c(/C=C/C(=O)O)nc2ccccc2c1/C=C/c1ccccc1,65.5%
3,Cc1cccc(NC(=O)N/C(N)=N/c2nc(C)c(C)s2)c1,96.3%
4,Cc1cc(NCc2cc(Nc3ccnc4cc(Cl)ccc34)ccc2F)nc(N2CCOCC2)n1,-10.4% (active)
5,c1csc(-c2c3ccc(=[N+]4CCCCC4)cc-3oc3cc(N4CCCCC4)ccc23)c1,-92.5% (active)
6,O=[N+]([O-])c1ccc(C2CC(c3ccccc3)=Nc3ccccc3S2)cc1 (stereo not given),148%
7,COc1cccc(-c2nc3sccn3c2-c2ccnc(NCCNS(=O)(=O)c3cccc(Cl)c3)c2)c1,59.7%
8,COc1ccc(-c2nc(SCCC(C)C)nc(N/N=C\c3cccc([N+](=O)[O-])c3)c2C#N)cc1,42.5%
9,O=C(CCCCCCN1CC(=O)N2[C@@H](c3ccccc3Cl)c3[nH]c4ccccc4c3C[C@H]2C1=O)NO,68.9%
10,Cn1cc(-c2csc(-c3cccc(F)c3)n2)c2cccnc21,-52.7% [100 µM] (active)
11,COc1ccc2c(c1)O/C(=C\c1cccc(OCC(=O)Nc3nc4ccccc4s3)c1)C2=O,132%
12,CC(=O)OC[C@H]1OC(Sc2sc(C(=O)c3ccc(Br)cc3)c(N)c2-c2nc3ccccc3s2)[C@H](OC(C)=O)[C@@H](OC(C)=O)[C@@H]1OC(C)=O (stereo not given in full),111%
13,COc1cccc(-c2nc3sccn3c2-c2ccnc(NCCNS(=O)(=O)c3cccc(F)c3)c2)c1,51.4%
14,CCCCC1CCCCN1C(=O)OCC (stereo not given),92.7%
15,Cc1c(C(=O)N[C@@H](Cc2ccccc2)C(=O)C(=O)NCCc2ccccc2)[nH]c2ccccc2c1=O,118%
16,Cc1ccc(-c2cc(-c3ccccc3C)[nH]c(=O)c2C#N)s1,92.1%
17,CCCCCS(=O)(=O)Nc1ccc(C(=O)O)cc1,92.1%
18,COc1ccccc1CNCCCN1C(=O)c2ccc3c4c(ccc(c24)C1=O)C(=O)N(CCCNCCCCN)C3=O,-1.84% (active)
19,CC1CC2Oc3ccc(Cl)cc3C(=O)N2O1 (stereo not given),96.8%
20,Cc1ccc2c(c1)Sc1c(ccc3ccccc13)N2,127%

# — PubChem BioAssay (NCI)
